The source of these data is PubChem BioAssay (EPA / NIEHS).

The term AC50 denotes the midpoint of the concentration-response curve, whichever way the signal moves.

Several values for one entry are separate records, joined by “and”; a condition that tells them apart may be missing. Equal values may be shown once. Inconclusive results are not listed. Activity calls are given as the source filed them. The calls were made as follows, unless noted: active = hit-call score of the fitted dose curve at least 0.9, where 1 is the maximum; inactive = score below 0.9.

The nature of assay [1]: ATG_NFI_CIS: Attagene CIS-FACTORIAL HepG2 Assay for human Nuclear Factor I (NFI) (AID 2282989). Conditions: HepG2 cis-regulatory reporter, NFI response element transcription; actives raise or lower the signal. The gist of the method:
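After transient transfection of HepG2 with cis-promoter reporter constructs and 24 h dosing, RNA is reverse-transcribed, amplified, 6-FAM end-labelled and HpaI-digested before capillary analysis. Bidirectional curve fitting against DMSO.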

The target of assay [2] is Myc proto-oncogene protein (Homo sapiens) (UniProt P01106). Kind of assay: ATG_Myc_CIS: Attagene CIS-FACTORIAL HepG2 Assay for human Myelocytomatosis (Myc) Proto-Oncogene Transcription Factor (AID 2282990). The settings on record: HepG2, Attagene cis-reporter transcription factor activity; actives raise or lower the signal. The gist of the method:
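Fluorescence intensity of reporter-specific cDNA fragments, separated by capillary electrophoresis, gives the signal. Transfected HepG2 cells carrying cis-promoter reporter constructs are incubated with compound for 24 h; DMSO serves as baseline.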

Assay [3] is described as follows: ATG_NF_kB_CIS: Attagene CIS-FACTORIAL HepG2 Assay for human Nuclear Factor Kappa B (NF-kB) (AID 2282991). The settings on record: HepG2 Attagene cis-factorial NF-kB reporter mRNA; actives raise or lower the signal. Put shortly:
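After 24 h compound incubation, transfected HepG2 cells yield total RNA; reporter cDNA is PCR-amplified, end-labelled with 6-FAM, HpaI-digested and analysed on a genetic analyser. Endogenous factor activity, DMSO-referenced bidirectional fit.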

Assay [4] can be described thus: ATG_NRF2_ARE_CIS: Attagene CIS-FACTORIAL HepG2 Assay for human Nuclear Factor Erythroid 2 Related Factor 2 (NFR2) response to Antioxidant Response Elements (ARE) (AID 2282992). The settings on record: HepG2 Attagene ARE/NRF2 reporter, transcription factor activity; actives raise or lower the signal. The gist of the method:
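Cis-factorial assay: transfected HepG2 reporter library, 24 h dosing, mRNA readout via RT-PCR/CE; DMSO-referenced bidirectional analysis.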

The nature of assay [5]: ATG_Oct_MLP_CIS: Attagene CIS-FACTORIAL HepG2 Assay for human Octamer-Binding Transcription Factor (Oct) (AID 2282993). The settings on record: HepG2 Attagene cis-factorial Oct reporter, mRNA; actives raise or lower the signal. Put shortly:
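Cells of the HepG2 line express promoter-controlled reporter sequences whose mRNA levels, after 24 h treatment, are measured by RT-PCR and capillary electrophoresis. Increases and decreases are scored relative to DMSO.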

The target of assay [6] is Cellular tumor antigen p53 (Homo sapiens) (UniProt P04637). In words: ATG_p53_CIS: Attagene CIS-FACTORIAL HepG2 Assay for human p53 Transcription Factor (AID 2282994). Conditions: HepG2 p53 cis-element reporter, Attagene mRNA; actives raise or lower the signal. Put shortly:
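Using HepG2 hepatoma cells carrying cis-acting multiplexed reporters, mRNA induction is detected after a 24 h exposure. Gain- and loss-of-signal responses are fitted relative to DMSO-treated cells.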

The nature of assay [7]: BSK_3C_TissueFactor: BioMAP Diversity Plus: 3C Assay for Tissue Factor Biomarker Activity (AID 2282997). The settings on record: BioMAP 3C HUVEC, tissue factor biomarker readout; actives raise or lower the signal. Put shortly: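 Primary human umbilical vein endothelial cells in the 3C system were exposed to test chemical for 24 h, then Tissue Factor measured by ELISA. Activity was fitted bidirectionally against DMSO as negative control and baseline.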

Assay [8] can be described thus: BSK_3C_uPAR: BioMAP Diversity Plus: 3C Assay for Urokinase-type plasminogen activator receptor (uPAR) Biomarker Activity (AID 2282998). Conditions: BioMAP 3C HUVEC, uPAR biomarker ELISA; actives raise or lower the signal. The gist of the method:
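Endothelial primary cells of human umbilical vein origin received test chemical; 24 h later uPAR was assayed by ELISA. Fitting was bidirectional, DMSO as negative control.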

The nature of assay [9]: BSK_3C_VCAM1: BioMAP Diversity Plus: 3C Assay for Vascular cell adhesion molecule 1 (VCAM1) Biomarker Activity (AID 2282999). Conditions: BioMAP 3C HUVEC, VCAM1 ELISA, cytokine-stimulated; actives raise or lower the signal. Put shortly:
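Human umbilical vein endothelial cells (3C system), biomarker read by ELISA 24 h after dosing; bidirectional fit against DMSO baseline. Cytotoxicity tracked by SRB total-protein staining in parallel cultures at biomarker time.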
(ELISA stands for enzyme-linked immunosorbent assay.)

Assay [10] can be described thus: BSK_4H_Eotaxin3: BioMAP Diversity Plus: 4H Assay for Eotaxin 3 Biomarker Activity (AID 2283000).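 As to outcome: CCL26 protein level quantified by ELISA in parallel with SRB cytotoxicity check.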 The settings on record: primary human endothelial cells (HUVEC); actives raise or lower the signal. The gist of the method: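 HUVEC, 24 h post-dose, ELISA for Eotaxin-3/CCL26. Gain or loss of signal fitted bidirectionally vs DMSO baseline.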
The target of assay [11] is human Peroxisome Proliferator-activated Receptor alpha (PPARa), PPARA (gene 5465) (UniProt Q07869). Kind of assay: ATG_PPARa_TRANS: Attagene TRANS-FACTORIAL HepG2 Assay for human Peroxisome Proliferator-activated Receptor alpha (PPARa) (AID 2283001; active = hit-call score of the fitted dose curve at least 0.9, where 1 is the maximum). The gist of the method:
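Measures transcriptional activity of an exogenous chimeric PPARa-Gal4 protein in transiently transfected HepG2 cells after 24 h dosing. Reporter mRNA quantified via RT-PCR and capillary electrophoresis; DMSO served as negative control.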

Assay [12] has as its target human Peroxisome Proliferator-activated Receptor delta (PPARd), PPARD (gene 5467) (UniProt Q03181). In words: ATG_PPARd_TRANS: Attagene TRANS-FACTORIAL HepG2 Assay for human Peroxisome Proliferator-activated Receptor delta (PPARd) (AID 2283002; active = hit-call score of the fitted dose curve at least 0.9, where 1 is the maximum). Put shortly:
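Fluorescence from capillary electrophoresis of labelled RT-PCR reporter fragments gives the signal; DMSO sets baseline. Cells: HepG2 transiently carrying GAL4-UAS reporter units plus chimeric nuclear receptor-Gal4 proteins, exposed to chemicals for 24 h.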

Read-out in assay [13]: Intercellular Adhesion Molecule 1 (ICAM1), ICAM1 (gene 3383)
Kind of assay: BSK_3C_ICAM1: BioMAP Diversity Plus: 3C Assay for Intercellular Adhesion Molecule 1 (ICAM1) Biomarker Activity (AID 2283003). Conditions: primary human endothelial cells (HUVEC); actives raise or lower the signal. Put shortly:
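Primary human umbilical vein endothelial cells in the BioMAP 3C system were exposed to chemicals for 24 h, then ICAM-1 was quantified by ELISA. Activity was fitted bidirectionally against the DMSO negative control baseline.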

Assay [14] addresses human Retinoic Acid Receptor beta (RARb), RARB (gene 5915) (UniProt P10826). Kind of assay: ATG_RARb_TRANS: Attagene TRANS-FACTORIAL HepG2 Assay for human Retinoic Acid Receptor beta (AID 2283004; active = hit-call score of the fitted dose curve at least 0.9, where 1 is the maximum). The gist of the method: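 HepG2 cells transiently transfected with multiplexed GAL4-UAS reporter units expressing chimeric NR–Gal4 fusions; 24 h compound exposure. Reporter mRNA quantified by RT-PCR, 6-FAM labelling, HpaI digestion and capillary electrophoresis; gain-of-signal fitted against DMSO baseline.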

A short description of assay [15]: BSK_3C_Proliferation: Cell Proliferation Assessment in the BioMAP Diversity Plus: 3C Assay (AID 2283006).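 Also: potency may reflect either rise or fall in cell number versus DMSO.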 Conditions: primary human endothelial cells (HUVEC). Put shortly: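 Human umbilical vein endothelial cells were grown sub-confluent and exposed to chemical for 48 h, then fixed with 10% TCA and stained with 0.1% sulforhodamine B; absorbance at 560 nm gave relative cell number, fitted bidirectionally against DMSO baseline.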

The target of assay [16] is Peroxisome proliferator-activated receptor gamma (Homo sapiens) (UniProt P37231). In words: ATG_PPARg_TRANS: Attagene TRANS-FACTORIAL HepG2 Assay for human Peroxisome Proliferator-activated Receptor-gamma (PPARg) (AID 2283007; active = hit-call score of the fitted dose curve at least 0.9, where 1 is the maximum). The gist of the method:
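Liver-derived HepG2 cells expressing an exogenous NR-Gal4 chimera alongside GAL4-UAS reporter genes; 24 h exposure. Fluorescence of reporter RT-PCR products, separated by capillary electrophoresis, gives mRNA induction relative to DMSO.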

For assay [17], the target named is human Retinoic Acid Receptor gamma (RARg), RARG (gene 5916) (UniProt P13631). In words: ATG_RARg_TRANS: Attagene TRANS-FACTORIAL HepG2 Assay for human Retinoic Acid Receptor gamma (RARg) (AID 2283009; active = hit-call score of the fitted dose curve at least 0.9, where 1 is the maximum). Put shortly:
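HepG2 cells transiently transfected with multiplexed reporter units expressing chimeric RARg-GAL4 and GAL4-UAS-driven reporters; 24 h compound exposure. Reporter mRNA quantified by RT-PCR with fluorescent labelling and capillary electrophoresis; gain-of-signal fitted relative to DMSO baseline.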

Assay [18] addresses Nuclear receptor subfamily 1 group I member 2 (Homo sapiens) (UniProt O75469). Kind of assay: ATG_PXR_TRANS: Attagene TRANS-FACTORIAL HepG2 Assay for human Pregnane X Receptor (PXR) (AID 2283008; active = hit-call score of the fitted dose curve at least 0.9, where 1 is the maximum). The gist of the method: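 Fluorescence intensity of FAM-labelled, HpaI-digested reporter amplicons, separated by capillary electrophoresis, quantifies induction. HepG2 cells with PXR-Gal4 trans-reporter system were exposed 24 h; DMSO defines baseline.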

The target of assay [19] is Retinoic acid receptor alpha (Homo sapiens) (UniProt P10276). Kind of assay: ATG_RARa_TRANS: Attagene TRANS-FACTORIAL HepG2 Assay for human Retinoic Acid Receptor alpha (RARa) (AID 2283005; active = hit-call score of the fitted dose curve at least 0.9, where 1 is the maximum). Put shortly:
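HepG2 transiently transfected with multiplex GAL4-UAS reporter units including a human RARa–GAL4 chimera; 24 h compound exposure. Reporter mRNA quantified by RT-PCR, 6-FAM labeling and capillary electrophoresis; gain of signal versus DMSO.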

In assay [20] the target is human RAR-related Orphan Receptor beta (RORb), RORB (gene 6096) (UniProt Q92753). Kind of assay: ATG_RORb_TRANS: Attagene TRANS-FACTORIAL HepG2 Assay for human RAR-related Orphan Receptor beta (RORb) (AID 2283010; active = hit-call score of the fitted dose curve at least 0.9, where 1 is the maximum). Put shortly: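 HepG2 cells were transiently transfected with multiplexed GAL4-UAS reporter units expressing chimeric nuclear receptor–GAL4 proteins, then dosed for 24 h. Reporter mRNA was quantified by RT-PCR with fluorescent labelling and capillary electrophoresis; gain of signal was fitted relative to DMSO.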
Sequence of human RAR-related Orphan Receptor beta (RORb), RORB (gene 6096) (Q92753 whole entry, looked up, the tested form may be a part): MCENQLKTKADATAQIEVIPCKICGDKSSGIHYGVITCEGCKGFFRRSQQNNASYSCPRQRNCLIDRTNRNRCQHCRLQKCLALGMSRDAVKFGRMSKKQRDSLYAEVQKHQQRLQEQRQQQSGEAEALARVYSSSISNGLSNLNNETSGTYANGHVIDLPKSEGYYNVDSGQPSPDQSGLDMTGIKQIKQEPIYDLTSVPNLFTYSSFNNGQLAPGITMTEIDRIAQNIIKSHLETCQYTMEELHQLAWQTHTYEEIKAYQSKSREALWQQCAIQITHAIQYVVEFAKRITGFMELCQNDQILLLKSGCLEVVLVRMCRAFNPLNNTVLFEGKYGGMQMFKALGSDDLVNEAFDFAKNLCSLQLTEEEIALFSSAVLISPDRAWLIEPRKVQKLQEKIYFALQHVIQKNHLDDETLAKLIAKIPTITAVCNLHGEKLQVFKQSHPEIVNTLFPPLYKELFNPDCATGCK

Sequence of human Peroxisome Proliferator-activated Receptor delta (PPARd), PPARD (gene 5467) (Q03181 whole entry, looked up, the tested form may be a part): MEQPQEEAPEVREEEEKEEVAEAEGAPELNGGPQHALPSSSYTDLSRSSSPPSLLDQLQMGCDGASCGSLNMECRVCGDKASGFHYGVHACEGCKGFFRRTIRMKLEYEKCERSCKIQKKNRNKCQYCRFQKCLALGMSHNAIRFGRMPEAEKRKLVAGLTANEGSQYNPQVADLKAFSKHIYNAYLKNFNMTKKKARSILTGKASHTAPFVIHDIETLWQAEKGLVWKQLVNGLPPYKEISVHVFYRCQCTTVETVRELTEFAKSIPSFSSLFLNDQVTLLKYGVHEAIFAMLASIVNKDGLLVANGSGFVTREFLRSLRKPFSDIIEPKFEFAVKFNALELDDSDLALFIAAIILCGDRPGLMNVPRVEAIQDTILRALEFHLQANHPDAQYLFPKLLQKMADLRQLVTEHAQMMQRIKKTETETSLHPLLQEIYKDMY
Sequence of human Retinoic Acid Receptor beta (RARb), RARB (gene 5915) (P10826 whole entry, looked up, the tested form may be a part): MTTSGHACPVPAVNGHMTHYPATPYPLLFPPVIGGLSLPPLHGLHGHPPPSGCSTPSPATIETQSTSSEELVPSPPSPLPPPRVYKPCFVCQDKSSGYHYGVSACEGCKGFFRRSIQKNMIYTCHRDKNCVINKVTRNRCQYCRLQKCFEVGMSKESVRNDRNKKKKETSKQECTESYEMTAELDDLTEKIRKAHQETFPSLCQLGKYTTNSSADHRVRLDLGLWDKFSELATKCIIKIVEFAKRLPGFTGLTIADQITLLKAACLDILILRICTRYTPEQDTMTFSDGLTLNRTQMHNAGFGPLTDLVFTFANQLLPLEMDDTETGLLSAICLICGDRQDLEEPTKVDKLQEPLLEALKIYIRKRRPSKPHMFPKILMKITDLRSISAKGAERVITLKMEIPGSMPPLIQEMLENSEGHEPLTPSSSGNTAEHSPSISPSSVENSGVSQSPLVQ
Sequence of human Peroxisome Proliferator-activated Receptor alpha (PPARa), PPARA (gene 5465) (Q07869 whole entry, looked up, the tested form may be a part): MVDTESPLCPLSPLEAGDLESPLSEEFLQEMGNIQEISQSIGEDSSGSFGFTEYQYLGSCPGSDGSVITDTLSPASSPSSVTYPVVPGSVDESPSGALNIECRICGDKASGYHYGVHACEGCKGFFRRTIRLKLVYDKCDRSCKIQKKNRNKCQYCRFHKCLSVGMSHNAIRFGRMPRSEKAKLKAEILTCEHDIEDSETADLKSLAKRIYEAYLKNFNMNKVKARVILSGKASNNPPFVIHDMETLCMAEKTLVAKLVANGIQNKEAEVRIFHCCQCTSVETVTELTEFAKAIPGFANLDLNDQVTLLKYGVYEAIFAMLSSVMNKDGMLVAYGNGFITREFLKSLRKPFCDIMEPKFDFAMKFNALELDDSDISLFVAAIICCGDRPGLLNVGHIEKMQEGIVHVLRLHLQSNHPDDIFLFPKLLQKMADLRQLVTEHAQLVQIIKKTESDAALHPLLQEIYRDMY
Sequence of Cellular tumor antigen p53 (Homo sapiens) (P04637 whole entry, looked up): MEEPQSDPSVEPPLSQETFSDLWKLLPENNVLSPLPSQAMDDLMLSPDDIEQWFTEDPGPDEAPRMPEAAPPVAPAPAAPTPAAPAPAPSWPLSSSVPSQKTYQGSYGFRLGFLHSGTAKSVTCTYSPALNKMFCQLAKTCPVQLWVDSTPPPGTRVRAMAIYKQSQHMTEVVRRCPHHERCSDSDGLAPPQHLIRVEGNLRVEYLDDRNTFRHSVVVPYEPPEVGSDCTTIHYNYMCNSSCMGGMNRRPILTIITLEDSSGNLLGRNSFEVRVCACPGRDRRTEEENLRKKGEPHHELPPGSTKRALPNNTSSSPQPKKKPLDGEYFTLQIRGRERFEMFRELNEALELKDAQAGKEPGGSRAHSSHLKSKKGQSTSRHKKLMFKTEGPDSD
Sequence of Peroxisome proliferator-activated receptor gamma (Homo sapiens) (P37231 whole entry, looked up, the tested form may be a part): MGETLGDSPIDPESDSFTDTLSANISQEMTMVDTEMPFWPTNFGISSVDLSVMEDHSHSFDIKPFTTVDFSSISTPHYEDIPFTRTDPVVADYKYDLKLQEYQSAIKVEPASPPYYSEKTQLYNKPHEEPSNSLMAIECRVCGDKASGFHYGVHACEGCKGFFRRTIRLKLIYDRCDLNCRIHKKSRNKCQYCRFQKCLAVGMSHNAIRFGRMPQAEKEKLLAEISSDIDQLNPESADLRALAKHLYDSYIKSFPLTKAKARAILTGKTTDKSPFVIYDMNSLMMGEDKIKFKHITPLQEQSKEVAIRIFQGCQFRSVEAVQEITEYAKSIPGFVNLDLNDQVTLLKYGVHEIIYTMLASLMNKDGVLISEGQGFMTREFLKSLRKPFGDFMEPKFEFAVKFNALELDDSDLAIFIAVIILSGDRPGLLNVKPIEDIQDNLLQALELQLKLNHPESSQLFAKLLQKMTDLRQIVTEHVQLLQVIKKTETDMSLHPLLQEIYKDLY
Sequence of human Retinoic Acid Receptor gamma (RARg), RARG (gene 5916) (P13631 whole entry, looked up, the tested form may be a part): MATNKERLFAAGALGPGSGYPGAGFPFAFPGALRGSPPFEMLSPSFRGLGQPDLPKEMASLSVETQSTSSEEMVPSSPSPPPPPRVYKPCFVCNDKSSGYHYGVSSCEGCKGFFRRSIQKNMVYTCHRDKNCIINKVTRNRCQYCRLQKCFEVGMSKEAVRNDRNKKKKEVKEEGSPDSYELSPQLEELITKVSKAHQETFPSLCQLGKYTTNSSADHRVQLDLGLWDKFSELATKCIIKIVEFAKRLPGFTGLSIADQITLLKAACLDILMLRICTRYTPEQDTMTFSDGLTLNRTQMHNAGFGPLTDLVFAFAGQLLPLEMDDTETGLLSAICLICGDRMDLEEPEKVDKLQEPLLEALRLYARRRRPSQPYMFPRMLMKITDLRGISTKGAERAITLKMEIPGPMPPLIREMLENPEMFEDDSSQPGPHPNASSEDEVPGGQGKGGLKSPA
Sequence of Myc proto-oncogene protein (Homo sapiens) (P01106 whole entry, looked up, the tested form may be a part): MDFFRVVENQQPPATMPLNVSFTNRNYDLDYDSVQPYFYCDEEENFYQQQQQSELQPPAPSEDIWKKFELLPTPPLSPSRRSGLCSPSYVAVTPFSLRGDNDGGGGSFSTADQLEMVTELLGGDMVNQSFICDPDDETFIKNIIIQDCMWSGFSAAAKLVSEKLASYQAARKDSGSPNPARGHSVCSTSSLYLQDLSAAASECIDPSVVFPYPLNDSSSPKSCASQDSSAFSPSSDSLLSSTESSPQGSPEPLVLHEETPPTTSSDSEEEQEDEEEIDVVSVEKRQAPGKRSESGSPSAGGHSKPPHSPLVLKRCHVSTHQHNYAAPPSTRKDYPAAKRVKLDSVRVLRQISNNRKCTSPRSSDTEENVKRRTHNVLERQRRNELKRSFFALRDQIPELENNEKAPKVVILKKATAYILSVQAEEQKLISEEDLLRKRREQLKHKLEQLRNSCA
Sequence of Nuclear receptor subfamily 1 group I member 2 (Homo sapiens) (O75469 whole entry, looked up, the tested form may be a part): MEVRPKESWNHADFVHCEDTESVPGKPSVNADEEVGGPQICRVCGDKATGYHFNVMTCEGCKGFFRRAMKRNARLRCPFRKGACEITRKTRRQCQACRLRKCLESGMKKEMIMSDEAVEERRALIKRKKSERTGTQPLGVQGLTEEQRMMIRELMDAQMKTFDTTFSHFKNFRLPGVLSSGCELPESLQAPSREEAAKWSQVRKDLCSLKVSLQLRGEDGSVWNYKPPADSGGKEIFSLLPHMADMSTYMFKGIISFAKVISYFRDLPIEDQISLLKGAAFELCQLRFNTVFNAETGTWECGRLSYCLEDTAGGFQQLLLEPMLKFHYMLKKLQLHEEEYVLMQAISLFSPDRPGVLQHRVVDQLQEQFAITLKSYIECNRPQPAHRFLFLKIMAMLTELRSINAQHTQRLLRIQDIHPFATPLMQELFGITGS
Sequence of Retinoic acid receptor alpha (Homo sapiens) (P10276 whole entry, looked up, the tested form may be a part): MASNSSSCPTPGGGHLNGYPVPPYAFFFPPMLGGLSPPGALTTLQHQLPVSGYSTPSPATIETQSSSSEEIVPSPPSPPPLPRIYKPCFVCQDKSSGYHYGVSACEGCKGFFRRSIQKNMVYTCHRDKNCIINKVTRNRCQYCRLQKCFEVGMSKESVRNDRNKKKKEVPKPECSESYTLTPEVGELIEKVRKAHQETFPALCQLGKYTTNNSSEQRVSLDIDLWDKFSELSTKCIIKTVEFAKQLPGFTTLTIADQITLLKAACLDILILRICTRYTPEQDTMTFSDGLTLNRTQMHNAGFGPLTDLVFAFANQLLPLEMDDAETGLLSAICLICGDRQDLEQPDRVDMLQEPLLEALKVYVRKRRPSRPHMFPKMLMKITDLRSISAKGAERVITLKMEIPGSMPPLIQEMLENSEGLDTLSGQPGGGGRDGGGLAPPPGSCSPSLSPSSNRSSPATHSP

As for `c1ccc(Oc2ccccc2)cc1`, the result in [1], in [2], in assay [3], in [4], in assay [5] and in [6] was inactive. Also, the call in assay [11], in assay [12] and in [14] was inactive. Further, the AC50 was 30.7 µM (active) in [7]; 30.6 µM (active) in assay [8]; 30.7 µM (active) in assay [9]; 31.5 µM (active) in [10]; 32.2 µM (active) in [13]; 31.2 µM (active) in assay [15].
`CCCCCCC(CO)CCCC` (centres undefined): the result in assay [1], in [2], in [3], in [4], in assay [5] and in assay [6] was inactive. Further, the outcome in assay [7], in assay [8], in [9], in [10], in assay [11] and in [12] was inactive. In addition, the result in assay [13], in assay [16] and in assay [17] was inactive. Moreover, the AC50 in assay [15] was 37.6 µM (active) and 31.2 µM (active).
As for `CCCSc1ccc2nc(NC(=O)OC)[nH]c2c1`, the compound was classed as inactive in assay [1], in [2], in [3], in assay [4], in assay [5] and in assay [6]. Further, the compound was called inactive in [11] and in assay [12].
Regarding `Cc1cccc(Nc2ccccc2)c1`, the call in assay [1], in assay [2], in assay [3], in assay [5], in [6] and in assay [11] was inactive. Further, the compound was classed as inactive in assay [12] and in assay [18]. In addition, the results for the AC50 in assay [4] and in assay [16] were 70.6 µM (active) and 85.4 µM (active), respectively.
Regarding `O=C(O)c1cc(C(=O)O)cc([N+](=O)[O-])c1`, the outcome in [1], in assay [2], in [3], in [4], in assay [5] and in assay [6] was inactive. Moreover, the compound was classed as inactive in assay [11], in assay [14] and in assay [18].
For `CCCC(=O)OC(C)(C)Cc1ccccc1`, the compound was classed as inactive in assay [1], in assay [2], in assay [3], in [5], in [6] and in assay [11]. In addition, the call in assay [12], in assay [16] and in assay [18] was inactive. Besides, the AC50 in assay [4] was 145 µM (active).
`CC(=O)O[C@H]1C[C@@H]2CC[C@@]1(C)C2(C)C`: the compound was called inactive in assay [1], in assay [2], in assay [3], in assay [4], in assay [5] and in [6]. Further, the compound was called inactive in [11], in [14], in [19], in assay [16], in assay [18] and in assay [17].
For `NCc1ccco1`, the compound was called inactive in assay [1], in [2], in [3], in assay [4], in [5] and in assay [6]. For the same compound, the compound was classed as inactive in assay [11], in [12], in [18], in assay [17] and in assay [20].
As for `CCCCCCCCSCCO`, the call in assay [1], in assay [2], in assay [3], in [5], in assay [6] and in assay [11] was inactive. In addition, the call in assay [12] was inactive. Moreover, the figures for the AC50 in [4] and in [16] were 186 µM (active) and 33.8 µM (active), respectively.
In the case of `CCOCCOCCOCC`, the outcome in [1], in [2], in [3], in assay [4], in assay [5] and in assay [6] was inactive. Moreover, the compound was classed as inactive in assay [11], in assay [19], in assay [16] and in assay [20].
In the case of `CCC(C)S` (centres undefined), the call in assay [1], in assay [2], in assay [3], in assay [4], in [5] and in assay [6] was inactive. Moreover, the result in assay [11], in [12] and in assay [18] was inactive.
